This passage reports SARS-CoV-2 infection rate results from the supplement of paper PMC13380429.

Values without a mark were called inactive.

This test deals with Vero E6 infected with SARS-CoV-2. In words: SARS-CoV-2 infection rate relative to infected DMSO; higher = more infection, active = 60 or less. Particulars: 24 h.
As for `C[C@@H](O)[C@H]1C(=O)N2C(C(=O)O)=C(S[C@@H]3CN[C@H](C(=O)N(C)C)C3)[C@H](C)[C@H]12` [meropenem] (10 µM), the SARS-CoV-2 infection rate was 104%.
Take `CN1CCN(Cc2ccc(Nc3ncc(Cl)c(Nc4ccccc4S(=O)(=O)N(C)C)n3)cc2)CC1` (10 µM): the SARS-CoV-2 infection rate is 120%.
Turning to `C[C@H](Oc1cc(-c2cnn(C3CCNCC3)c2)cnc1N)c1c(Cl)ccc(F)c1Cl` [crizotinib-(S)] (0.833333 µM), the SARS-CoV-2 infection rate was 99%.
The figure for `CCCC1(CCC)CCC2(CCN(CCCN(CC)CC)C2)CC1` [atiprimod] (0.833333 µM) is 82.5%; for `C[N+]1(C)[C@@H]2CC[C@H]1C[C@@H](OC(=O)C(CO)c1ccccc1)C2` (stereo partly specified) [methylatropine-nitrate] (10 µM) it is 104%; for `CN[C@H](C(=O)N[C@H](C(=O)N(C)[C@H](/C=C(\C)C(=O)O)C(C)C)C(C)(C)C)C(C)(C)c1ccccc1` [taltobulin] (10 µM) it is 98%.
Turning to `N[C@@H](CS(=O)O)C(=O)O` [L-cysteinesulfinic-acid] (10 µM), the SARS-CoV-2 infection rate is 108%.
Regarding `CN1CCC(=C2c3ccccc3CC(=O)c3sccc32)CC1` [ketotifen] (10 µM), the SARS-CoV-2 infection rate was 101%.
The figure for `CC#CC(=O)N1CC[C@@H](n2c(=O)n(-c3ccc(Oc4ccccc4)cc3)c3c(N)ncnc32)C1` (0.833333 µM) is 90%.
Regarding `CC1=C(/C=C/C(C)=C/C=C/C(C)=C/C=C/C=C(C)/C=C/C=C(C)/C=C/C2=C(C)CCCC2(C)C)C(C)(C)CCC1` [beta-carotene] (10 µM), the SARS-CoV-2 infection rate was 112%.
Consider `C[C@@H]1O[C@@H](O[C@H]2[C@H](Oc3cc(O)c4c(c3)O[C@H](c3ccc(O)cc3)CC4=O)O[C@H](CO)[C@@H](O)[C@@H]2O)[C@H](O)[C@H](O)[C@H]1O` [Naringin (Naringoside)] (10 µM), for which the SARS-CoV-2 infection rate was 106%.
For the molecule `CCCCCCCCCCCCCCCCOc1nc2ccc(C)cc2c(=O)o1` [cetilistat] (10 µM), the SARS-CoV-2 infection rate was 104%.
In the case of `CC[C@H](C)[C@H](N)C1=N[C@H](C(=O)N[C@@H](CC(C)C)C(=O)N[C@H](CCC(=O)O)C(=O)N[C@H](C(=O)N[C@H]2CCCCNC(=O)[C@H](CC(N)=O)NC(=O)[C@@H](CC(=O)O)NC(=O)[C@H](Cc3cnc[nH]3)NC(=O)[C@@H](Cc3ccccc3)NC(=O)[C@H]([C@@H](C)CC)NC(=O)[C@@H](CCCN)NC2=O)[C@@H](C)CC)CS1` [bacitracin] (10 µM), the SARS-CoV-2 infection rate is 112%.
The figure for `Cn1cc(-c2ccc3ncc(Cc4ccc5ncccc5c4)n3n2)cn1` (10 µM) is 83%; for `COc1c(C)c2c(c(O)c1C/C=C(\C)CCC(=O)O)C(=O)OC2` [mycophenolic-acid] (10 µM) it is 114%; for `COc1c(N2C[C@@H]3CCCN[C@@H]3C2)c(F)cc2c(=O)c(C(=O)O)cn(C3CC3)c12` [moxifloxacin] (10 µM) it is 106%.
As for `O=C(NCC1(N2CCN(c3ccccc3)CC2)CCOCC1)c1cccnc1Sc1ccccc1` (10 µM), the SARS-CoV-2 infection rate was 112%.
The result for `Nc1ncnc2c1nc(Br)n2[C@@H]1O[C@@H]2COP(=O)(O)O[C@H]2[C@H]1O` [8-bromo-cAMP] (10 µM) reads 102%; that for `CC(C(=O)O)c1ccc2c(c1)Cc1cccnc1O2` (stereo unspecified) [pranoprofen] (10 µM), 122%.
The result for `CC(C)[N+](C)(CCOC(=O)C1c2ccccc2Oc2ccccc21)C(C)C` [propantheline] (10 µM) reads 99.5%.
With `C=Cc1c(C)c2cc3nc(c(CC(=O)O)c4[n-]c(cc5nc(cc1[n-]2)C(C)=C5CC)c(C)c4C(=O)O)[C@@H](CCC(=O)O)[C@@H]3C.[Cu+2]` [chlorophyllin-copper] (10 µM), the SARS-CoV-2 infection rate was 108%.
The result for `CCOC(=O)[C@@H](N)Cc1ccc(O)c(O)c1` [etilevodopa] (10 µM) reads 110%.
In the case of `C[C@H](NCc1ccc(OCc2ccccc2F)cc1)C(N)=O` [priralfinamide] (10 µM), the SARS-CoV-2 infection rate is 114%.
For `CC[C@]12CCCN3CCc4c(n(c5ccccc45)C(=O)C1)[C@@H]32` [vinburnine] (10 µM), the SARS-CoV-2 infection rate was 99.5%.
The figure for `Oc1nc(O)c2cn[nH]c2n1` [oxypurinol] (10 µM) is 111%; for `CC(C)(C)c1ccc(S(=O)(=O)NCc2ccc(C(=O)Nc3cccnc3)cc2)cc1` (0.833333 µM) it is 107%.
